Test results from PubChem BioAssay.
The source made the active and inactive calls.

Columns and labels:
[1] = test system: Plasmodium falciparum Sir2 (PF13_0152, Sir2A); experiment: Plasmodium falciparum Sir2A binding compounds – biochemical, small-molecule microarray, 635 nm fluorescence, primary screen (AID 1098); details: fluorescence 635 nm, higher = more signal;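 also: score merges spot fluorescence intensity with its signal-to-noise ratio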
[2] = probe aDKK1 binding to arrayed compounds – biochemical, biotinylated probe, 635/667 nm fluorescence, primary screen (AID 1099); details: small-molecule microarray, higher = more signal;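 also: score merges 667nm spot fluorescence with signal to noise across triplicate slides; reference of the scale not given here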
[3] = probe aCHRDL2 binding to arrayed compounds – biochemical, biotinylated probe, 635/667 nm fluorescence, primary screen (AID 1100); details: small-molecule microarray, higher = more signal
[4] = change in splice reporter luminescence, either direction, cell-based, HEK293, spliceosome inhibition project, primary screen (AID 1101); details: HEK293 splicing luciferase reporter, 24 h, higher = more signal, called active from +8 up or from −8 down;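 also: HEK293 cells carrying a splicing-competent luciferase reporter gene; test concentration not given here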
[5] = target: Fibroblast growth factor 10 (Homo sapiens) (UniProt O15520); experiment: compounds binding fibroblast growth factor 10 – biochemical, small-molecule microarray, 635 nm fluorescence, primary screen (AID 1102); details: FGF10 binding, fluorescence 635 nm, higher = more signal
Sequence of Fibroblast growth factor 10 (Homo sapiens) (O15520 whole entry, looked up): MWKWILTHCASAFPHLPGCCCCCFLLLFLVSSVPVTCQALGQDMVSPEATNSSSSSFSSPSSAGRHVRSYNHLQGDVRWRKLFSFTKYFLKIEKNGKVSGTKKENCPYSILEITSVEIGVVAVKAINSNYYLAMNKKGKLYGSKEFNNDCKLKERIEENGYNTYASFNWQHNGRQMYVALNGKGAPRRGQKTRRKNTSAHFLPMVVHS

[6] = test system: glycogen synthase kinase-3 (GSK3A per assay name; protocol says GSK3B); experiment: compounds binding glycogen synthase kinase-3 – biochemical, small-molecule microarray, 635 nm fluorescence, GSK3A, primary screen (AID 1103); details: fluorescence 635 nm, higher = more signal; also: the record names both GSK3A and GSK3B
[7] = target: Epidermal growth factor receptor (Homo sapiens) (UniProt P00533); experiment: compounds binding epidermal growth factor receptor – biochemical, small-molecule microarray, 635 nm fluorescence, primary screen (AID 1104); details: EGFR binding, higher = more signal;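 also: score merges 667 nm emission intensity with spot signal to noise over triplicate slides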
Sequence of Epidermal growth factor receptor (Homo sapiens) (P00533 whole entry, looked up): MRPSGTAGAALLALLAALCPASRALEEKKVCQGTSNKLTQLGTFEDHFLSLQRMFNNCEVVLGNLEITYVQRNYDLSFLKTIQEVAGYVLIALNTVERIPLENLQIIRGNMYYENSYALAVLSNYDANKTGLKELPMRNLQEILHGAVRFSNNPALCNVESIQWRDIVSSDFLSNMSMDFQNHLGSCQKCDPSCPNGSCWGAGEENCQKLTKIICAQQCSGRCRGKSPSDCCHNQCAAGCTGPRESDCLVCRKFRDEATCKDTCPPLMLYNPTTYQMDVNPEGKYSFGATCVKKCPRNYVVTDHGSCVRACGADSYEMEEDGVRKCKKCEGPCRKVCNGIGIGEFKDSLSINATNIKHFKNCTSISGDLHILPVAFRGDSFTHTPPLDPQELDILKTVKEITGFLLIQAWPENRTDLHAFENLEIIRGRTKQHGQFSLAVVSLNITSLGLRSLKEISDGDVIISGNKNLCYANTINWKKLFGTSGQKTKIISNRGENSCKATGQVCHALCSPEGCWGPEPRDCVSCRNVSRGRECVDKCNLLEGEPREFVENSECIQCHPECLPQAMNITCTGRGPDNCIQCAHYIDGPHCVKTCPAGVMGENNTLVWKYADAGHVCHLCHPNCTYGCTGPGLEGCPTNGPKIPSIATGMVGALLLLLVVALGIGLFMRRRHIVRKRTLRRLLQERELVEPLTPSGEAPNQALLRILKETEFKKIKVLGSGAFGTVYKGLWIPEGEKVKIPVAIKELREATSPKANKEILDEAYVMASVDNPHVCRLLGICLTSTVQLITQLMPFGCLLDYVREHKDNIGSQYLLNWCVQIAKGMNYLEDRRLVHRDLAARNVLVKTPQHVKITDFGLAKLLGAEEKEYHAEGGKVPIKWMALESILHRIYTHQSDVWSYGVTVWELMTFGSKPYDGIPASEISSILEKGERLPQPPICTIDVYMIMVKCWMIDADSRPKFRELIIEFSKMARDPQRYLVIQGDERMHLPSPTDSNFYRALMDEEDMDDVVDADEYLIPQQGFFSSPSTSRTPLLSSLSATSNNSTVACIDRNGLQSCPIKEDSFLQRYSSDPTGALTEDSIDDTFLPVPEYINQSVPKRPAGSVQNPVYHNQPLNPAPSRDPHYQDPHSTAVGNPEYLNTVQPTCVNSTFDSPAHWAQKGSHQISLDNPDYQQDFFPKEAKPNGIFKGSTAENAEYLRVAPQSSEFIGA

[8] = target: Follistatin-related protein 3 (Homo sapiens) (UniProt O95633); experiment: compounds binding follistatin-related protein 3 – biochemical, small-molecule microarray, 635 nm fluorescence, primary screen (AID 1105); details: FSTL3 binding, higher = more signal;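 also: score merges emission near 667 nm and signal to noise per printed spot across three slides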
Sequence of Follistatin-related protein 3 (Homo sapiens) (O95633 whole entry, looked up): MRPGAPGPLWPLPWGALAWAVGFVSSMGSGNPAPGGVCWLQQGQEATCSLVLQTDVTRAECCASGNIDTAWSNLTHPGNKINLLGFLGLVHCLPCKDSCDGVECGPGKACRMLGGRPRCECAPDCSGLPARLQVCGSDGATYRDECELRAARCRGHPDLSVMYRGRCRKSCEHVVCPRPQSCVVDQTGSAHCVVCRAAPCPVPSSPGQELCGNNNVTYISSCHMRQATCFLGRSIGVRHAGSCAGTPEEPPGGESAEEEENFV

[9] = target: Dickkopf-related protein 1 (Homo sapiens) (UniProt O94907); experiment: small molecules binding DKK1 protein – biochemical, small-molecule microarray, 635 nm fluorescence scan, primary screen (AID 1106); details: higher = more signal;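 also: score merges emission near 667 nm with signal to noise over three replicate slides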
Sequence of Dickkopf-related protein 1 (Homo sapiens) (O94907 whole entry, looked up): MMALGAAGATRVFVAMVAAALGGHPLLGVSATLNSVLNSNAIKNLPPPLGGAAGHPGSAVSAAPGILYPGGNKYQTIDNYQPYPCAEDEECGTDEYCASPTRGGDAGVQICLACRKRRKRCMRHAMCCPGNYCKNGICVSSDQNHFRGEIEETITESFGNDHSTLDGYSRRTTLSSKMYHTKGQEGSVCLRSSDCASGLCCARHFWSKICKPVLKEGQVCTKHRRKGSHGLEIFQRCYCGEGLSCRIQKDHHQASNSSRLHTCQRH

[10] = test system: Inhibin beta A chain (activin A); experiment: small molecules binding activin A – biochemical, small-molecule microarray, 635 nm fluorescence scan, primary screen (AID 1107); details: INHBA, higher = more signal;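 also: mouse activin A protein probed at 4.33 µg/mL on printed slides; score merges bound-protein fluorescence near 667 nm with spot signal-to-noise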

SMILES	composite z-score [1]	composite z-score [2]	composite z-score [3]	z-score [4]	composite z-score [5]	composite z-score [6]	composite z-score [7]	composite z-score [8]	composite z-score [9]	composite z-score [10]
C=CCC(OC(C)=O)[C@@H]1[C@@H](N(Cc2ccc(-c3ccccc3)cc2)C(=O)c2cccc3ccccc23)c2cc(OCCCO)ccc2N1C(=O)c1ccc2ccccc2c1 (stereo not given in full)	-0.859	1.11	-0.0972	-0.686 (inactive)	0.256	0.201	-0.0576	0.5	-0.19	1.08
C=CCOC(=O)[C@H]1[C@@H]2C(=O)O[C@@H](c3ccccc3)[C@@H](c3ccccc3)N2[C@@H](c2ccc(OCCOC(=O)[C@@H]3C[C@@H]4C(=O)N[C@@H](CC(C)C)C(=O)N4[C@@H]3c3ccc(O)cc3)cc2)[C@]12C(=O)Nc1ccc(I)cc12	1.09	0.0615	-0.0756	-1.41 (inactive)	0.649	1.13	0.993	0.644	0.928	-0.0053
COc1ccc(CCNC(=O)[C@@H]2c3ccccc3C(=O)N(CC34CC5CC(CC(C5)C3)C4)[C@H]2c2ccc(CO)cc2)cc1	0.959	-0.0038	0.309	-1.02 (inactive)	1.06	0.406	0.277	0.644	0.323	0.64
Cc1ccc(S[C@]2(C(=O)NC3CC3)CC(=O)N(Cc3cc(C(F)(F)F)cc(C(F)(F)F)c3)[C@@H]2c2ccc(CO)cc2I)cc1	1.8	0.679	-0.525	0.0986 (inactive)	0.126	0.322	-0.141	0.484	-0.0211	1.15
CCCCC(=C=CC[C@@H](O)c1ccc(OCCO)cc1)C[C@@H](O)c1ccccn1	0.381	-0.0087	-0.162	0.0171 (inactive)	0.279	0.382	-0.123	0.588	0.414	0.981
O=C1OCCC=C[C@H]2OC34C=CCN(CCN5CCOCC5)C(=O)[C@H]3N(CCCO)C(=O)[C@@H]4C12 (stereo not given in full)	1.41	-0.242	0.119	-1.12 (inactive)	-0.272	-0.869	-0.938	-0.549	-0.0385	0.564
COCCOC(=O)N1C(=O)[C@@]2(c3cc(C#CCC(C(=O)OC)C(=O)OC)ccc31)[C@H](C(N)=O)[C@H]1C(=O)O[C@H](c3ccccc3)[C@H](c3ccccc3)N1[C@@H]2c1ccc(OCCO)cc1	1.13	0.271	0.25	-0.517 (inactive)	1.11	1.31	0.776	1.01	0.614	0.444
CO[C@H]1O[C@H](CO)[C@@H](OC(=O)Nc2ccc(C(F)(F)F)cc2)[C@H](OC(=O)Nc2ccccc2-c2ccccc2)[C@@H]1OC(=O)Nc1ccccc1-c1ccccc1	1.46	1.07	0.61	-0.0628 (inactive)	1.04	1.29	0.35	1.37	0.507	0.0026
CC(C)C[C@H]1NC(=O)[C@@]23C(=O)N[C@@H](Cc4ccccc4)C2[C@H](C)[C@@]2(C)O[C@H]2C3/C=C/C/C=C\CNC(=O)[C@@H]2CCCN2C1=O (stereo not given in full)	0.903	-0.244	-0.575	0.091 (inactive)	0.815	0.47	0.139	0.572	0.668	0.918
CC=CC(O)C1C=CC2C(=O)N(C)C(=O)C2N1NC(=O)OC(C)(C)C (stereo not given)	0.589	0.112	-0.388	1.54 (inactive)	0.216	0.423	0.271	0.864	0.739	1.04
CC1CC/C=C\[C@H]2OC34C=CCN(c5ccc(Cl)cc5)C(=O)[C@H]3N(CCCO)C(=O)[C@]4(C)C2C(=O)O1 (stereo not given in full)	0.312	-0.0782	0.717	0.453 (inactive)	-1.32	-1.28	-1.1	-0.949	-1.42	0.596
C=CC[C@@]1(C(=O)O)N=C(c2ccc(OCCCO)cc2)O[C@@H]1c1ccccc1CN=[N+]=[N-]	0.802	0.682	0.062	-1.38 (inactive)	0.397	0.828	0.583	1.17	0.592	1.15
CC#CCO[Si](C#CCCCCCC)(C(C)C)C(C)C	1.5	-0.32	1.21	0.176 (inactive)	-2.46	-0.719	-2.07	-2.09	-3.48	-2.74
O=C1NC(=O)C2C1C=CC(C(O)c1cccc(O)c1)N2Nc1ccc(Cl)cc1Cl (stereo not given)	-0.195	0.454	0.815	1.16 (inactive)	0.0046	-0.607	-0.531	-0.358	-0.555	0.519
